Here are results for 107 molecules from ChEMBL document CHEMBL4513216, “Probing the Open Global Health Chemical Diversity Library for Multistage-Active Starting Points for Next-Generation Antimalarials” (ACS Infect Dis, 2020).

In all, about 68,000 compounds went through this assay and about 2,700 (4%) showed an effect of 50% or more. For the sample, strong results were picked, then their nearest neighbours and some compounds at random.

For the test, the system named is Plasmodium berghei. Put plainly: Screen against P. berghei liver stage (PbLuc), transformed with Luciferase, at 2uM. The test is classed as functional, HepG2. The note with it: tested at 2 uM.
In the case of `CC(=O)N1CCC2(CC1)CN(CC1CC1)c1ccc(F)cc12`, the INHIBITION was -18.44%. As for `Cc1ccc2c(c1)C1(CCN(C(N)=O)CC1)CN2CC1CC1`, the INHIBITION is on record as 52.12%. With `Cc1ccc2c(c1)C1(CCN(C(N)=O)CC1)CN2C(=O)N(C)C`, the INHIBITION is listed as -22.42%. As to `CC(C(=O)Nc1nccs1)N1CCc2nn(C)c(=O)cc2C1` (configuration not stated), the INHIBITION worked out at 16.82%. Under `Cn1c(CN2CCCC2)nnc1C1CCCN(C(=O)C2CCOCC2)C1` (configuration not stated) stands -19.54%.

Consider `CCCc1cc(N2CCCC2Cn2nc(C)nc2C)n2ncnc2n1` (configuration not stated), for which the INHIBITION worked out at 19.39%. Then `CCCc1nc(N2CCCC(C)C2)c2c(n1)c(C)nn2CC` (configuration not stated), with 15.58%; and `CCn1nc(C)c2ncnc(N3CCCC(C)C3)c21` (configuration not stated), with 73.48%. As to `CCN(CC)c1ncnc2c(C)nn(CC)c12`, the INHIBITION was -25.59%. Under `CS(=O)(=O)NCC1CCCN(c2ccc(C#N)cn2)C1` (configuration not stated) stands -0.3%; under `N#Cc1cccnc1N1CCCN(C(=O)CCn2cccn2)CC1`, 41.76%; under `COc1ccc2c(c1)c(C(=O)Nc1nnn[nH]1)cn2C(C)C`, -2.44%. Then `CN(C)c1cc(CNC(=O)CC2CCCCC2)ccn1`, with 55.33%. Then `CC(C)Cn1cncc1Cn1cccc(C(F)(F)F)c1=O`, with 1.22%; and `CCN1CCC2(CC1)OCCN2C(=O)c1cc(Cl)c(OC)c(Cl)c1`, with 19.62%. Turning to `Cc1cc(C)c(N(CC(O)CNCc2ccccc2)S(C)(=O)=O)c(C)c1` (configuration not stated), the INHIBITION is reported as 25.73%. Then `CSCCCn1ccnc1-c1cccc(C#N)c1`, with 55.93%. In the case of `CCOc1cc(CNC(=O)CNC(=O)CC2CCCCC2)ccn1`, the INHIBITION is given as 9.29%. Then `COC1CCN(CCNC(=O)NC(C)c2cccc(Cl)c2)CC1` (configuration not stated), with -23.58%; and `CNC(=O)[C@@H]1C[C@@H](n2cc(-c3ccc(CN4CC=CC4)cc3)nn2)CN1`, with -21.75%; and `NCCCn1nc(C(F)(F)F)c2c1CCC2`, with 58.18%. Then `COCCc1noc(CN2CCCCC2Cn2cc(C)cn2)n1` (configuration not stated), with 3.3%. Under `O[C@@H]1CC(CNCC2CC2)(COc2cccnc2)C[C@@H]1O` (some centres not stated) stands 39.62%; under `CC(C1CC1)N(CC(=O)NCC(F)(F)F)C1CC1` (configuration not stated), 54.02%. With `CCn1cnnc1CNC(=O)N(C)Cc1c(F)cccc1Cl`, the INHIBITION is -17.88%.

For `CN1Cc2c(C(=O)NC3CCCCC3)ncn2-c2ccccc2S1(=O)=O`, the INHIBITION was found to be -2.38%. Then `Cc1ncc(CNCC(=O)NCC(F)(F)F)n1-c1ccccc1`, with 48.21%; and `O=C(O)[C@@H]1CN(C(=O)c2ccc3[nH]nnc3c2)C[C@H]1c1ccccc1`, with 39.57%.

On to `CC(C)c1cncnc1N1CC[C@H](N2CCOCC2)[C@H](CCCO)C1`, for which the INHIBITION was determined as 68.36%. Under `CC(NC(=O)N1CCCCCC1)c1ccc(S(N)(=O)=O)cc1` (configuration not stated) stands -36.8%; under `COCC1CN(C(=O)c2ccoc2)Cc2cnn(CC3CCOCC3)c21` (configuration not stated), -14.61%. Then `CN(Cc1ccncc1)CC(c1cccs1)N1CCOCC1` (configuration not stated), with -10.66%; and `CN1CCN(C2CCN(Cc3nc(-c4ccoc4)no3)CC2)C1=O`, with -17.31%; and `CC(C)N1CC(C(=O)NCc2ccnc(-n3cccn3)c2)CC1=O` (configuration not stated), with -47.05%. Under `CCS(=O)(=O)c1ccccc1C(=O)NCc1ccnc(N(C)C)c1` stands 56.67%.

Take `CC1CN(C(=O)Nc2cc(C(F)(F)F)c[nH]c2=O)CCO1` (configuration not stated): the INHIBITION is listed as 28.39%. Under `O=C(CCOc1ccccc1)N1CCCC(c2ncc[nH]2)C1` (configuration not stated) stands 2.06%.

As for `Cc1ccc(C)c(OCc2cc(C(=O)N(C)Cc3nonc3C)no2)c1`, the INHIBITION was found to be 50.86%. Then `O=C(C1CCC1)N1CCC2(CC1)OCCO2`, with 11.87%. Then `CCc1nc(CNCC2(C(N)=O)CCOCC2)cs1`, with 33.9%; and `C=Cc1ccc(C(=O)N2CCCC(Nc3ccccc3)C2)cc1` (configuration not stated), with 43.86%. Then `Nc1ccc(C(=O)N2CCCC(C(=O)CCc3ccccc3)C2)cn1` (configuration not stated), with -62.48%; and `CCN(CCO)C(=O)C1CCC(=O)N(Cc2cccc(OC)c2)C1` (configuration not stated), with 53.61%; and `Clc1cccc(C2CCN(c3ncnc4c3CCNC4)C2)c1` (configuration not stated), with 36.79%. With `CCn1ccnc1CN1CCN(CCOc2ccc(C#N)cc2)CC1`, the INHIBITION was found to be -12.75%. Under `CNC(=O)[C@@H]1C[C@H](N)CN1S(=O)(=O)c1cc(Cl)cc(Cl)c1O` stands 92.61%; under `Cc1cc(C)cc(N2CC(c3nnc(N)s3)CC2=O)c1` (configuration not stated), 35.41%.

Regarding `Cc1ccc(NC(=O)C2CSCN2C(=O)c2cc[nH]n2)c(C)c1` (configuration not stated), the INHIBITION turned out to be -16.12%. Then `OC(CN1CC(n2cccn2)C1)c1ccc2c(c1)OCCO2` (configuration not stated), with -28.22%; and `CCCn1nc(C(=O)N2CCCC2c2noc(C)n2)ccc1=O` (configuration not stated), with -17.18%. Under `CC(NCc1ccccn1)c1cc2c(cc1Br)OCCO2` (configuration not stated) stands 8.93%. Under `Cc1cc(C)c2cc(C(=O)N3CCNC(=O)C3)[nH]c2c1` stands 19.48%; under `CC(NC(=O)CCn1cccn1)c1ccc2c(c1)OCCO2` (configuration not stated), -17.31%; under `Cc1nc[nH]c1CN(C)CC1CCCN(CCc2ccc(Cl)cc2)C1` (configuration not stated), -9.17%. Consider `Fc1ccc(CN2CCCn3cnc(COCC4CC4)c3C2)cc1`, for which the INHIBITION was 25.48%. Under `CCCNC(=O)c1cn(C(C)(C)C)c2ncccc12` stands 12.87%; under `CC(=O)N(Cc1ncc(C)o1)C1CCN(Cc2ccncc2Cl)C1` (configuration not stated), 53.72%. Regarding `Cc1ccc(C(=O)N2CCN(Cc3ccsc3)CC2)n1C`, the INHIBITION is given as 43.52%. Under `CCS(=O)(=O)CCN1CCCC1c1noc(C2CC2)n1` (configuration not stated) stands 51.21%. Under `Cc1cc(C(F)(F)F)c2c(=O)n(Cc3cc(C)on3)n(C)c2n1` stands 1.36%; under `Nc1nc(CCC(=O)N2C[C@H](c3ccccc3)[C@@H](N)C2)cs1`, -10.1%. Regarding `COCCOCC(=O)Nc1cc(C)ccc1F`, the INHIBITION is on record as 12.56%. As to `COC(=O)CC1CSCCN1C(=O)CCc1c(C)nn(C)c1C` (configuration not stated), the INHIBITION was determined as 26.7%. Then `CCN(C(=O)c1cccc2c1OCO2)c1ccccc1`, with -0.15%. Under `CC(C)C1CN(c2cccc(C#N)n2)CCCN1Cc1ccc(F)cc1` (configuration not stated) stands 8.26%; under `CS(=O)(=O)NCc1cncc2c1CCN(CC1CCOC1)C2` (configuration not stated), 52.05%; under `Cc1ncccc1OC1(C(=O)NCCNc2ccccc2)CCNCC1`, -25.28%. Under `CC(=O)NC1CCCN(Cc2ccc(OCc3ccccn3)cc2)C1` (configuration not stated) stands 57.92%; under `CNc1nc(C(=O)N2CCN(c3cc(C)nc(C)c3)CC2)cs1`, 7.64%; under `COc1cc(C(=O)N(C2CC2)C2CC(=O)NC2=O)ccc1C` (configuration not stated), 11.18%. Consider `CC(C)CC(NC(=O)c1ccc[nH]1)C(=O)N1CCC(CO)CC1` (configuration not stated), for which the INHIBITION is reported as 20.3%. Under `COCC1c2nnn(CC3CC3)c2CCN1C(=O)c1cnccn1` (configuration not stated) stands 1.92%; under `CCN1CCN(c2ccccc2NC(=O)N(C)C2CCSC2)CC1` (configuration not stated), 25.08%. With `Cc1cc(CN(C)C(=O)C2CC(c3cccc(F)c3)=NO2)no1` (configuration not stated), the INHIBITION is -30.08%.

With `O=C(C1CCCC1)N1CCC(c2ccnc(Nc3cnccn3)n2)C1` (configuration not stated), the INHIBITION is on record as 37.81%.

On to `O=C(COc1cc(Cl)cc(Cl)c1)NCc1nncn1C1CC1`, for which the INHIBITION worked out at -13.8%. For the molecule `Cn1ncc2c1CN(Cc1ccccc1F)CC2COCC1CC1` (configuration not stated), the INHIBITION is listed as 21.42%. Then `Cc1ccc(OC2(C(=O)NC(C)Cc3ccsc3)CCNCC2)cc1` (configuration not stated), with 26.35%; and `CC(=O)N1CC2(CCNCC2)c2cc(Cl)ccc21`, with 62.25%. Then `Fc1cnc(N2CC3(CCN(Cc4ccsc4)C3)C2)nc1`, with 34.48%. Take `Cc1cn(CC(=O)Nc2cc(C(C)C)nn2C)cn1`: the INHIBITION was 5.93%. As to `COc1cccc(-c2cc(C(=O)NCCCn3cnnc3)[nH]n2)c1`, the INHIBITION is -48.78%. Then `CC(C)C(C(=O)N1CCC(Nc2cccnn2)CC1)n1cncn1` (configuration not stated), with -12.48%; and `O=c1cc(C2CCNCC2)nc(CCc2ccccn2)[nH]1`, with 15.92%. Under `CCN1CCn2c(C)cnc2C12CCN(C(=O)NCC(C)C)CC2` stands -29.74%. Then `CN(C)C(=O)CN1C[C@H]2CCN(Cc3ccccc3)CC[C@H]2S1(=O)=O`, with -10.78%. Consider `CC(NCc1cccnc1)c1cc2c(cc1Br)OCCO2` (configuration not stated), for which the INHIBITION is given as 52.83%. Turning to `CCc1nc2c(NCC3COc4cc(OC)ccc4C3)ncnc2o1` (configuration not stated), the INHIBITION is recorded as 23.17%. In the case of `C=C(C)CN1CCC(c2n[nH]c(C3CC3)n2)CC1`, the INHIBITION is 52.98%. Under `O=C(c1ccc[nH]1)N1CCOCC2(C1)CN(c1ccccc1)C(=O)CO2` (configuration not stated) stands -15.09%; under `CN1CCN(C2COC3(CCN(c4ccc(C#N)cc4)CC3)C2)CC1` (configuration not stated), 54.5%; under `NCC1(c2cccc(C(F)(F)F)c2)CCC1`, 39.97%. Under `O=S(=O)(Cc1ccccc1)c1nnc(N2CCCC2)s1` stands 44.37%; under `CC1CN(Cc2cnn(C)c2)CCN1c1ccc2nncn2n1` (configuration not stated), 62.13%; under `O=C(c1c[nH]c(=O)[nH]1)N1CCc2ccccc21`, -63.68%. Under `Cn1nc(C(=O)N2CCCC(n3cncn3)C2)ccc1=O` (configuration not stated) stands 8.06%; under `CCc1ccc(C2NCCc3cc4c(cc32)OCCO4)cc1` (configuration not stated), -5.98%; under `Cc1cc(F)ccc1N1CCC(N2C[C@@H](CN(C)C)[C@@H](CO)C2)CC1`, 35.54%. Regarding `OCC1(O)CCN(c2ncccc2C(F)(F)F)CC1`, the INHIBITION came out at 65.3%. Under `CCCN1C[C@@H]2CC[C@H]1CN(Cc1cccc(O)c1)C2` stands -1.63%; under `Cc1ccc(C)c(OCc2cc(C(=O)N(C)CC(O)CO)no2)c1` (configuration not stated), -10.86%. Under `CCc1nc(C2CCCN2CCn2cncn2)no1` (configuration not stated) stands 58.49%.

Turning to `CCN1Cc2ccccc2CC2(CCN(C(=O)N(C)C)CC2)C1=O`, the INHIBITION worked out at 14.94%. Turning to `Fc1ccc(C2CN(CCc3ccncc3)CCO2)cc1` (configuration not stated), the INHIBITION turned out to be 13.26%. Then `CC1c2ncc(COc3cccnc3)n2CCN1C(=O)C1=CCCCC1` (configuration not stated), with 52.36%; and `Cc1ccc(CN2C[C@@H]3COC[C@H](NS(C)(=O)=O)[C@@H]3C2)s1`, with 8.88%. Under `Cn1ccnc1CN(CCO)C(=O)c1cc2ccccc2o1` stands 22.27%.
